Source: PubChem BioAssay AID1159580 (chemical genetic matrix, 2015)
Several values for one entry are separate records, joined by “and”; a condition that tells them apart may be missing. Equal entries are not always repeated. Hit rate of the full screen: of about 5,500 compounds, about 2,000 (36%) were called active. Inconclusive results (about 18%) are left out. Rule as the data show it: active = normalized growth mostly below about 0.91 (no sharp cut-off); inconclusive = no clear call, values can overlap the other calls; inactive = mostly above about 0.92. This is one part of the list.

Experiment: chemical genetic growth profiling, strain panel (AID 1159580);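 also: tested at 20 µM; growth read once vehicle control cultures reached saturation at 30 °C; 1 = growth at the plate median or of vehicle wells; lower values mean less growth of the strain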
Conditions: growth OD

Measured: normalized growth

CC(=O)N1CCCC1C(=O)O (configuration not stated)
inactive: S. cerevisiae deletion strains, locus YAL013W, strain DEP1, active compounds read low 1.01 | S. cerevisiae deletion strains, locus YBR021W, strain FUR4, active compounds read low 0.977 | S. cerevisiae deletion strains, locus YBR229C, strain ROT2, active compounds read low 1.01 | S. cerevisiae deletion strains, locus YCL029C, strain bik1, active compounds read low 1.03 | S. cerevisiae deletion strains, locus YDL035C, strain GPR1, active compounds read low 1.02 | S. cerevisiae deletion strains, locus YDL074C, strain BRE1, active compounds read low 1.02 | S. cerevisiae deletion strains, locus YDL101C, strain DUN1, active compounds read low 1.01 | S. cerevisiae deletion strains, locus YDL134C, strain PPH21, active compounds read low 1.01 | S. cerevisiae deletion strains, locus YDL185W, strain tfp1, active compounds read low 1.02 | S. cerevisiae deletion strains, locus YDL192W, strain arf1, active compounds read low 1.03 | S. cerevisiae deletion strains, locus YDR101C, strain arx1, active compounds read low 1.02 | S. cerevisiae deletion strains, locus YDR150W, strain NUM1, active compounds read low 1.01 | S. cerevisiae deletion strains, locus YDR162C, strain NBP2, active compounds read low 1.01 | S. cerevisiae deletion strains, locus YDR318W, strain mcm21, active compounds read low 1.02 | S. cerevisiae deletion strains, locus YDR388W, active compounds read low 1.02 | S. cerevisiae deletion strains, locus YDR502C, strain sam2, active compounds read low 1.02 | S. cerevisiae deletion strains, locus YEL061C, strain CIN8, active compounds read low 1.01 | S. cerevisiae deletion strains, locus YER110C, active compounds read low 1.03 | S. cerevisiae deletion strains, locus YER155C, strain BEM2, active compounds read low 1 | S. cerevisiae deletion strains, locus YER167W, strain BCK2, active compounds read low 1.01 | S. cerevisiae deletion strains, locus YGL078C, strain dbp3, active compounds read low 1.02 | S. cerevisiae deletion strains, locus YGL086W, strain mad1, active compounds read low 1.01 | S. cerevisiae deletion strains, locus YGL248W, strain PDE1, active compounds read low 1.01 | S. cerevisiae deletion strains, locus YGR078C, strain PAC10, active compounds read low 1 | S. cerevisiae deletion strains, locus YGR135W, strain pre9, active compounds read low 1.02 | S. cerevisiae deletion strains, locus YGR229C, strain SMI1, active compounds read low 0.99 | S. cerevisiae deletion strains, locus YGR252W, strain gcn5, active compounds read low 1.03 | S. cerevisiae deletion strains, locus YHR030C, strain SLT2, active compounds read low 1.01 and 0.953 | S. cerevisiae deletion strains, locus YHR079C, strain IRE1 (second series), active compounds read low 1.02 | S. cerevisiae deletion strains, locus YHR079C, strain IRE1, active compounds read low 0.975 | S. cerevisiae deletion strains, locus YHR094C, strain hxt1, active compounds read low 1.02 | S. cerevisiae deletion strains, locus YHR129C, strain ARP1, active compounds read low 1.01 | S. cerevisiae deletion strains, locus YHR200W, strain rpn10, active compounds read low 1.03 | S. cerevisiae deletion strains, locus YIL066C, strain RNR3, active compounds read low 1.02 | S. cerevisiae deletion strains, locus YIL073C, strain SPO22, active compounds read low 1.08 | S. cerevisiae deletion strains, locus YIL125W, strain kgd1, active compounds read low 1.02 | S. cerevisiae deletion strains, locus YIR030C, strain dcg1, active compounds read low 1.02 | S. cerevisiae deletion strains, locus YJL095W, strain BCK1, active compounds read low 1.01 and 0.981 | S. cerevisiae deletion strains, locus YJL134W, strain LCB3, active compounds read low 1.01 | S. cerevisiae deletion strains, locus YJL168C, strain set2, active compounds read low 1.02 | S. cerevisiae deletion strains, locus YJL187C, strain SWE1 (second series), active compounds read low 1.02 | S. cerevisiae deletion strains, locus YJR043C, strain POL32, active compounds read low 0.995 | S. cerevisiae deletion strains, locus YJR066W, strain TOR1, active compounds read low 0.872 | S. cerevisiae deletion strains, locus YJR075W, strain HOC1, active compounds read low 1 | S. cerevisiae deletion strains, locus YKL009W, strain mrt4, active compounds read low 1.02 | S. cerevisiae deletion strains, locus YKL068W, active compounds read low 1.03 | S. cerevisiae deletion strains, locus YKL085W, strain MDH1 (second series), active compounds read low 1.01 | S. cerevisiae deletion strains, locus YKL085W, strain MDH1, active compounds read low 1.01 | S. cerevisiae deletion strains, locus YKL190W, strain CNB1, active compounds read low 1.01 | S. cerevisiae deletion strains, locus YKR001C, strain vps1, active compounds read low 1.02 | S. cerevisiae deletion strains, locus YLR039C, strain RIC1, active compounds read low 1.03 | S. cerevisiae deletion strains, locus YLR058C, strain SHM2, active compounds read low 1.01 | S. cerevisiae deletion strains, locus YLR102C, strain apc9, active compounds read low 1.02 | S. cerevisiae deletion strains, locus YLR113W, strain HOG1, active compounds read low 1.01 | S. cerevisiae deletion strains, locus YLR262C, strain YPT6, active compounds read low 1.05 | S. cerevisiae deletion strains, locus YLR268W, strain sec22, active compounds read low 1.03 | S. cerevisiae deletion strains, locus YLR330W, strain CHS5, active compounds read low 1.01 | S. cerevisiae deletion strains, locus YLR342W, strain FKS1 (second series), active compounds read low 0.987 | S. cerevisiae deletion strains, locus YLR371W, strain rom2, active compounds read low 1.01 | S. cerevisiae deletion strains, locus YLR418C, strain cdc73, active compounds read low 1.04 | S. cerevisiae deletion strains, locus YML016C, strain PPZ1, active compounds read low 1.01 | S. cerevisiae deletion strains, locus YML032C, strain rad52, active compounds read low 1.02 | S. cerevisiae deletion strains, locus YML124C, strain tub3, active compounds read low 1.03 | S. cerevisiae deletion strains, locus YMR078C, strain ctf18, active compounds read low 1.04 | S. cerevisiae deletion strains, locus YMR223W, strain ubp8, active compounds read low 1.01 | S. cerevisiae deletion strains, locus YMR263W, strain SAP30, active compounds read low 1 | S. cerevisiae deletion strains, locus YMR307W, strain GAS1, active compounds read low 0.996 | S. cerevisiae deletion strains, locus YNL067W, strain RPL9B, active compounds read low 1 | S. cerevisiae deletion strains, locus YNL128W, strain TEP1, active compounds read low 1.01 | S. cerevisiae deletion strains, locus YNL153C, strain GIM3, active compounds read low 1 | S. cerevisiae deletion strains, locus YNL183C, strain NPR1, active compounds read low 0.883 | S. cerevisiae deletion strains, locus YNL233W, strain BNI4, active compounds read low 1.01 | S. cerevisiae deletion strains, locus YNL250W, strain rad50, active compounds read low 1.02 | S. cerevisiae deletion strains, locus YNL271C, strain bni1, active compounds read low 1.03 | S. cerevisiae deletion strains, locus YNL298W, strain CLA4, active compounds read low 1.04 | S. cerevisiae deletion strains, locus YNL307C, strain MCK1, active compounds read low 1.03 | S. cerevisiae deletion strains, locus YNL322C, strain KRE1, active compounds read low 1.01 | S. cerevisiae deletion strains, locus YNR052C, strain pop2, active compounds read low 1.03 | S. cerevisiae deletion strains, locus YOL006C, strain TOP1, active compounds read low 1.03 | S. cerevisiae deletion strains, locus YOL012C, strain htz1 1.51 | S. cerevisiae deletion strains, locus YOL147C, strain pex11, active compounds read low 1.02 | S. cerevisiae deletion strains, locus YOR061W, strain CKA2, active compounds read low 1.01 | S. cerevisiae deletion strains, locus YOR069W, strain VPS5, active compounds read low 1 | S. cerevisiae deletion strains, locus YOR136W, strain idh2, active compounds read low 1.02 | S. cerevisiae deletion strains, locus YOR144C, strain elg1, active compounds read low 1.02 | S. cerevisiae deletion strains, locus YOR184W, strain ser1, active compounds read low 1.03 | S. cerevisiae deletion strains, locus YOR231W, strain MKK1, active compounds read low 0.979 | S. cerevisiae deletion strains, locus YOR316C, strain cot1, active compounds read low 1.02 | S. cerevisiae deletion strains, locus YPL055C, strain LGE1, active compounds read low 1 | S. cerevisiae deletion strains, locus YPL241C, strain CIN2, active compounds read low 1.01 | S. cerevisiae deletion strains, locus YPL256C, strain CLN2, active compounds read low 0.941 | S. cerevisiae deletion strains, locus YPR119W, strain clb2, active compounds read low 1.02 | S. cerevisiae deletion strains, locus YPR141C, strain kar3, active compounds read low 1.03 | S. cerevisiae deletion strains, locus YPR163C, strain tif3, active compounds read low 1.02 | S. cerevisiae deletion strains, locus YPR167C, strain met16, active compounds read low 1.01 | S. cerevisiae deletion strains, strain wtn01, active compounds read low 1.02 | S. cerevisiae strains, strain wild type, active compounds read low 1
